Data reported in PubChem BioAssay (EPA / NIEHS).
Records with an inconclusive call do not appear. The source made the active and inactive calls. The calls were made as follows, unless noted: active = hit-call score of the fitted dose curve at least 0.9, where 1 is the maximum; inconclusive = response in the unintended direction; inactive = score below 0.9.

How the values were obtained:
[1] = Tanguay_ZF_120hpf_BRAI_legacy: (Legacy) Oregon State University Tanguay Lab 120 Hour Post-fertilization zebrafish Assay for Brain Malformation (AID 2283641)
Method in brief: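 Tropical 5D wild-type zebrafish embryos exposed statically until 120 hpf at 28C, 0.64% DMSO final, sealed and dark. Brain malformation scored present/absent by brightfield at 120 hpf; dead embryos excluded. Trimethyltin chloride 5uM positive control.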

[2] = Tanguay_ZF_120hpf_SOMI_legacy: (Legacy) Oregon State University Tanguay Lab 120 Hour Post-fertilization zebrafish Assay for Somite Malformation (AID 2283647)
Method in brief: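 Dechorionated Tropical 5D wild-type zebrafish embryos, one per well from 6 hpf, statically exposed at 28C to 120 hpf in 0.64% DMSO; somite malformation scored present/absent by brightfield; trimethyltin 5 uM positive control; dead embryos not scored.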

[3] = Tanguay_ZF_120hpf_PFIN_legacy: (Legacy) Oregon State University Tanguay Lab 120 Hour Post-fertilization zebrafish Assay for Pectoral Fin Malformation (AID 2283648);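 also: each larva judged yes or no for fin defect by brightfield with dead larvae skipped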
Method in brief: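 Binary pectoral fin malformation call at 120 hpf by brightfield microscopy; 5D wild-type zebrafish, chorion removed at 4 hpf, one embryo per well from 6 hpf, static exposure at 28C; DMSO (0.64% final) as baseline.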

[4] = Tanguay_ZF_120hpf_CFIN_legacy: (Legacy) Oregon State University Tanguay Lab 120 Hour Post-fertilization zebrafish Assay for Caudal Fin Malformation (AID 2283649)
Method in brief: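 Dechorionated Tropical 5D wild-type embryos, one per well from 6 hpf, static exposure to 120 hpf at 28C in 0.64% DMSO. Caudal fin malformation scored by brightfield as present/absent; not scored in dead embryos.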

[5] = Tanguay_ZF_120hpf_CIRC_legacy: (Legacy) Oregon State University Tanguay Lab 120 Hour Post-fertilization zebrafish Assay for Circulatory Malformation (AID 2283651)
Method in brief: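 Binary circulatory-malformation call at 120 hpf via brightfield imaging, relative to DMSO controls. Embryos (5D strain, chorion removed) received static, light-shielded exposure at 28C.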

[6] = Tanguay_ZF_120hpf_SWIM_legacy: (Legacy) Oregon State University Tanguay Lab 120 Hour Post-fertilization zebrafish Assay for Swim Bladder Malformation (AID 2283654);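 also: swim bladder malformation in each larva scored yes or no under brightfield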
Method in brief: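 Tropical 5D embryos dechorionated at 4 hpf; 1 embryo/well from 6 hpf; static, sealed, dark exposure at 28C until 120 hpf; final DMSO 0.64%; 5uM trimethyltin chloride positive control; swim bladder defect recorded yes/no; dead embryos not scored.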

[7] = Tanguay_ZF_120hpf_TRUN_legacy: (Legacy) Oregon State University Tanguay Lab 120 Hour Post-fertilization zebrafish Assay for Truncated Body (AID 2283655)
Method in brief: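 Dechorionated Tropical 5D wild-type embryos placed singly from 6 hpf and statically exposed to 120 hpf at 28C, final DMSO 0.64%. Truncated body scored as present/absent by brightfield; not scored in dead embryos.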

[8] = Tanguay_ZF_120hpf_PIG_legacy: (Legacy) Oregon State University Tanguay Lab 120 Hour Post-fertilization zebrafish Assay for Pigmentation Malformation (AID 2283650)
Method in brief: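 Brightfield scoring of pigmentation malformation at 120 hpf, recorded as binary present/absent per larva. Exposure: dechorionated 5D wild-type embryos, one per well, static from 6 hpf at 28C, final DMSO 0.64% (vol/vol). Dead embryos not scored.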

[9] = read-out: solute carrier (SLC22A6), SLC22A6 (gene 9356); assay: LTEA_HepaRG_SLC22A6: Life Technologies and Expression Analysis (LTEA) Assay for solute carrier (SLC22A6) using HepaRG (AID 2283653; active = hit-call score of the fitted dose curve at least 0.9, where 1 is the maximum; inactive = score below 0.9); conditions: mRNA level, 48 h; actives raise or lower the signal
Protocol: LTEA_HepaRG is a cell based, multiplexed-readout assay that uses HepaRG, a human liver cell line, with measurements taken at 48 hours after chemical dosing on a 96-well plate.LTEA_HepaRG_SLC22A6 is one of 102 assay component(s) measured in the LTEA HepaRG cell culture assay. It is a marker of NR mediated transport.Data from the assay component LTEA_HepaRG_SLC22A6 was analyzed into 1 endpoint. This assay endpoint, LTEA_HepaRG_SLC22A6, was analyzed with bidirectional fitting relative to DMSO as the negative control and baseline of activity. Using a type of inducible reporter, measures of mRNA induction for gain or loss-of-signal activity can be used to understand regulation of transcription factor activity. To generalize the intended target to other relatable targets, this assay endpoint is annotated to the transporter intended target family, where the subfamily is organic anion transporter.
A total of 1060 chemcials from the ToxCast library were tested in eight-point concentration-response experiments. Cell culture and cytotoxicity assays were conducted at Thermo Fisher Scientific's Custom Services facility (Madison, WI). A single lot of human HepaRG cells (Thermo Fisher Scientific, Frederick, MD) was used for the cell culture experiments. 96-well format collagen type I coated plates of human HepaRG cells were prepared using established methods. Briefly, cryopreserved HepaRG cells were thawed, plated at a density of approximately 100,000 cells/well in HepaRG Thaw, Plate, and General Purpose media (HPRG770, Thermo Fisher Scientific), and incubated for 48 hours. 0.5% DMSO was selected as vehicle control to balance the requisite need of DMSO in HepaRG cultures to maintain differentiation (for example, baseline metabolism, proportions of hepatocytes vs. cholangiocytes), while enabling further hepatic receptor pathway activation (for example, PXR and CAR) in response to chemical exposure. 48 hours after plating, the culture medium was replaced with HepaRG Serum-Free Incudtion Media. Cells were exposed to each test chemical in duplicate and maintained in CO2 incubators for another 48 hours. Chemical plates were thawed to room temperature and 200x concentrations of treatment groups were prepared. 8-point conentration-reponse curves were made with the highest exposure at 100 uM, followed by half-log dilutions, all in 0.5% DMSO. […] Fluidigm's 96.96 Dynamic ArrayTM (Fluidigm, Amsterdam, the Netherlands) technology was used for gene expression analyses by quantitative reverse transcription polymerase chain reaction (qRT-PCR, performed by Quintiles/Expression Analysis, Durham, NC)89. […]

[10] = read-out: kallikrein-3 (KLK3), KLK3 (gene 354); assay: LTEA_HepaRG_KLK3: Life Technologies and Expression Analysis (LTEA) Assay for kallikrein-3 (KLK3) using HepaRG (AID 2283652; active = hit-call score of the fitted dose curve at least 0.9, where 1 is the maximum; inactive = score below 0.9); conditions: mRNA level, 48 h; actives raise or lower the signal
Method in brief: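 KLK3 transcript levels were measured by TaqMan qRT-PCR with normalisation to three housekeeping genes. HepaRG cultures received chemicals for 48 h at up to 100 uM (half-log, 8 points, 0.5% DMSO vehicle), fitted in both directions against DMSO.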

Measured: AC50

COc1ccc(/C=C/S(=O)(=O)NC(=O)c2ccc(C)cc2Cl)cc1
not listed: [8] | [9] | [10]
inactive: all other assays above

CCC(C)(C)C(=O)O[C@H]1C[C@@H](C)C=C2C=C[C@H](C)[C@H](CC[C@@H]3C[C@@H](O)CC(=O)O3)[C@H]21
active: [1] 0.645 µM | [3] 0.652 µM
inactive: [2] | [4] | [5] | [6] | [7]

COC(=O)c1ccccc1O
not listed: [8] | [9] | [10]
inactive: all other assays above

Nc1ccc(Nc2ccccc2)cc1
active: [1] 45.1 µM | [2] 40.1 µM | [3] 41.2 µM | [4] 47 µM | [6] 45.6 µM | [7] 40.8 µM

Clc1nc(Cl)c(Cl)c(Cl)c1Cl
not listed: [8] | [9] | [10]
inactive: all other assays above

CC(C)=CCC/C(C)=C/CO
active: [4] 31.6 µM
not listed: [8] | [9] | [10]
inactive: all other assays above

CCCC(=O)OCC
not listed: [8] | [9] | [10]
inactive: all other assays above

CC(=O)OC[C@H]1O[C@@](COC(C)=O)(O[C@H]2O[C@H](COC(C)=O)[C@@H](OC(C)=O)[C@H](OC(C)=O)[C@H]2OC(C)=O)[C@@H](OC(C)=O)[C@@H]1OC(C)=O
inactive: [1] | [2] | [3] | [4] | [5] | [7]

CCOC(=O)CC(CC(=O)OCC)(OC(C)=O)C(=O)OCC
inactive: [1] | [2] | [3] | [4] | [5] | [6]

O=C(CCCCCCCCc1cccnc1)N1CCC(C=C(c2ccccc2)c2ccccc2)CC1
not listed: [8] | [9] | [10]
inactive: all other assays above

O=c1[nH]c2ccc(S(=O)CCN3CCC(Cc4ccc(F)cc4)CC3)cc2o1 (stereo not given)
inactive: [1] | [2] | [3] | [4] | [5] | [7]

COc1ccc2sc(C(=O)Nc3nnn[nH]3)c(OC(C)C)c2c1
not listed: [8] | [9] | [10]
inactive: all other assays above

CC(O)CN(CCN(CC(C)O)CC(C)O)CC(C)O (stereo not given)
not listed: [8] | [9] | [10]
inactive: all other assays above

O=c1n(CC2CO2)c(=O)n(CC2CO2)c(=O)n1CC1CO1 (stereo not given)
not listed: [8] | [9] | [10]
inactive: all other assays above

Cn1c(=O)c2c(ncn2C)n(C)c1=O
not listed: [8] | [9] | [10]
inactive: all other assays above

CC(C)=CCCC(C)CCO (stereo not given)
not listed: [8] | [9] | [10]
inactive: all other assays above

O=C(OC[C@H]1O[C@@H](OC(=O)c2cc(O)c(O)c(OC(=O)c3cc(O)c(O)c(O)c3)c2)[C@H](OC(=O)c2cc(O)c(O)c(OC(=O)c3cc(O)c(O)c(O)c3)c2)[C@@H](OC(=O)c2cc(O)c(O)c(OC(=O)c3cc(O)c(O)c(O)c3)c2)[C@@H]1OC(=O)c1cc(O)c(O)c(OC(=O)c2cc(O)c(O)c(O)c2)c1)c1cc(O)c(O)c(OC(=O)c2cc(O)c(O)c(O)c2)c1
not listed: [8] | [9] | [10]
inactive: all other assays above

Cc1ccc(C)c(O)c1
not listed: [8] | [9] | [10]
inactive: all other assays above

CCOCCO
inactive: [1] | [4] | [5] | [6] | [7]

Cn1cnc([N+](=O)[O-])c1Sc1ncnc2nc[nH]c12
inactive: [2] | [4] | [5] | [7]

Cc1ccc(O)cc1
inactive: [1] | [3] | [5] | [7]

COCCOCCOCCOC
inactive: [1] | [3] | [4] | [6] | [7]

Nc1nc2ncc(CNc3ccc(C(=O)N[C@@H](CCC(=O)O)C(=O)O)cc3)nc2c(=O)[nH]1
inactive: [4] | [5] | [6] | [7]

CC(C)=CCC/C(C)=C\CO
inactive: [1] | [3] | [4] | [8] | [5] | [7]

NC(=O)NO
not listed: [2] | [9] | [10]
inactive: all other assays above

O=C(NS(=O)(=O)/C=C/c1ccccc1)c1ccc(F)cc1Cl
inactive: [1] | [4] | [8] | [7]

COc1cccc(-c2ccc(/C=C\CN3CCCCCC3)cc2Cl)c1
inactive: [1] | [2] | [3] | [6] | [7]

O=C(O)c1cccc(Oc2ccccc2)c1
not listed: [2] | [10]
inactive: all other assays above

O=C(O)c1cc(N=Nc2ccc(S(=O)(=O)Nc3ccccn3)cc2)ccc1O
inactive: [2] | [3] | [4] | [8] | [6] | [7]

CCCCCCCCCCCCCCCO
inactive: [1] | [3] | [4] | [5] | [6] | [7]

C=CC(=C)CCC=C(C)C
not listed: [3] | [8]
inactive: all other assays above

CC[C@H](C)C(=O)O[C@H]1C[C@@H](C)C=C2C=C[C@H](C)[C@H](CC[C@@H]3C[C@@H](O)CC(=O)O3)[C@H]21
not listed: [1] | [9] | [10]
inactive: all other assays above

COC(=O)c1c(Cl)c(Cl)c(C(=O)OC)c(Cl)c1Cl
inactive: [1] | [2] | [4] | [5] | [6] | [7]

O=C1CCC(N2C(=O)c3ccccc3C2=O)C(=O)N1 (stereo not given)
inactive: [3] | [4] | [5] | [6] | [7]

COC(=O)CC(=O)OC
inactive: [1] | [2] | [3] | [5] | [6] | [7]

CCOCCOCCOCCO
inactive: [1] | [2] | [4] | [6] | [7]

CCc1cc(SCc2sc(-c3ccc(C(F)(F)F)cc3)nc2CN2CCN(c3ccc(OC)cc3)CC2)ccc1OCC(=O)O
not listed: [3] | [9] | [10]
inactive: all other assays above

O=C1CCCCCN1
inactive: [1] | [2] | [4] | [5] | [6] | [7]

CC(C)=CCCC(C)=CC=O
inactive: [1] | [2] | [4] | [5] | [6] | [7]

CC1=CC(=O)CC(C)(C)C1
inactive: [1] | [3] | [4] | [5] | [6] | [7]

CCCCCCc1ccc(O)cc1O
inactive: [1] | [3] | [5] | [6] | [7]

Nc1cccc(N)c1
inactive: [2] | [3] | [6] | [7]

Cc1c(-c2cccnc2)c2ccccc2n1CCCCC(=O)O
not listed: [3] | [9] | [10]
inactive: all other assays above

CC(=O)OCCC(C)C
inactive: [1] | [4] | [6] | [7]

CN(C)c1ccc(N=NS(=O)(=O)O)cc1
inactive: [2] | [8] | [5] | [6] | [7]

CC[C@H]1CC[C@H](NCc2cc3c(cc2OC)[C@H]2C[C@H]2C(=O)N3C)[C@H](c2ccccc2)N1
inactive: [2] | [3] | [4] | [6] | [7]

CNS(=O)(=O)c1cc(C(=O)N2CCC(CCN3C4CCC3CC(n3c(C)nc5ccccc53)C4)(c3cccc(F)c3)CC2)c(Cl)cc1F (stereo not given)
inactive: [1] | [2] | [3] | [6] | [7]

CC(C)c1cccc(C(C)C)c1N1C(=O)c2ccc(O)cc2C1=O
not listed: [2] | [7] | [8]
inactive: all other assays above
